p53ts 32C kill: p53ts cell cytotoxicity, permissive temperature | hit rate 0.93% among 130,000 | H1299-p53A138V at 32C, ATP luminescence viability, 24 h | Potency, µM (titrated, usually from 46.1 µM), usual class: cytotoxic; note: nearly all actives have a fitted effect of over 55% in size
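ATP-content luminescence (ATPlite) read-out after 24 h compound exposure at 32C in H1299-p53A138V cells (600/well). Tested up to 46 uM. Normalized to DMSO (0%) and 100 uM tamoxifen (100% killing); Hill-fit AC50.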
Tau fil binding: binds recombinant human tau filaments; P10636; recombinant tau filaments, thioflavin S fluorescence, 15 h; filaments grown with octadecylsulfate alongside compound; Potency, µM (titrated, usually from 57.1 µM); hit rate 2% among 71,000; AID 596;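 note: actives lower thioflavin S fluorescence by blocking filaments or displacing dye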
Target sequence (P10636 whole entry, looked up): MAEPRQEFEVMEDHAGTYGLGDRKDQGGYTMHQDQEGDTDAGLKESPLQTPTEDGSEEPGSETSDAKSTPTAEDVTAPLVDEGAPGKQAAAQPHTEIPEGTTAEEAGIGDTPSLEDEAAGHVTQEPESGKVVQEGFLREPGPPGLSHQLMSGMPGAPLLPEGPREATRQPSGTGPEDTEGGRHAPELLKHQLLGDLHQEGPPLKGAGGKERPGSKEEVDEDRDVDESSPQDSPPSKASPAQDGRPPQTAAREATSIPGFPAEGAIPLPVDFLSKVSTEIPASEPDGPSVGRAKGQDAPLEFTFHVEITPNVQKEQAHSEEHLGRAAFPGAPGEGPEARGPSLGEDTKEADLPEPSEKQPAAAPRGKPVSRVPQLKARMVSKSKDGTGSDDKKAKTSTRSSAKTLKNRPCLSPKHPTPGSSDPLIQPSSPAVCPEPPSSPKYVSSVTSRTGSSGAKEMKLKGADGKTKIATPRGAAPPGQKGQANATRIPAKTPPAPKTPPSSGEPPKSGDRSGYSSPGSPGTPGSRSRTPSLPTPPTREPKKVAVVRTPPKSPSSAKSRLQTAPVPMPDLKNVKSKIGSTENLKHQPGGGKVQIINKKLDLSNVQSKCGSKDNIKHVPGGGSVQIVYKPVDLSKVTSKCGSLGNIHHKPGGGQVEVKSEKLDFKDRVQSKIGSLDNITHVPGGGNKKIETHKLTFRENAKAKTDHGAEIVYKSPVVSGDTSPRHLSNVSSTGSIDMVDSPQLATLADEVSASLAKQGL
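His-tagged recombinant human tau (exons 2, 3 and 10 included), 1 uM, was induced to fibrillize by 30 uM sodium octadecylsulfate with compound present. After 15 h at 37 C, thioflavine S fluorescence (ex 450, em 510 nm) was read.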
ERK AVP inh: blocks ERK signaling stimulated by vasopressin; HEK293-V1b, vasopressin-stimulated pERK AlphaScreen; Potency, µM (top dose mostly 57.5 µM), hits mostly inhibitors; hit rate 0.99% among 72,000; AID 995; note: nearly all actives have a fitted effect of over 55% in size
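HEK293 cells stably expressing V1b receptor, seeded overnight in 1% FBS, were treated with compounds for 30 min at 37C, then stimulated 5 min with 25 nM vasopressin; phospho-ERK read by AlphaScreen SureFire after lysis.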
DNA Pol III inh: inhibitors of bacterial DNA polymerase III holoenzyme; hit rate 0.25% among 71,000; Potency, µM (highest dose often 57.1 µM); reconstituted DNA polymerase III holoenzyme replication, biochemical
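Reconstituted *E. coli* holoenzyme (0.35 nM Pol III, 1 nM beta, 154 nM SSB, 2 nM primase) was preincubated with compound for 15 min at RT. Synthesis on 1.4 nM ssM13Gori ran 35 min, then was stopped with PicoGreen/EDTA and read as dsDNA fluorescence.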
p53ts 39C kill: kills p53ts cells at the nonpermissive temperature; hit rate 1.5% among 130,000; Potency, µM (titrated, usually from 46.1 µM), actives largely listed as cytotoxic; AID 902; H1299-p53A138V viability at 39C, ATP luminescence, 24 h; note: nearly all actives have a fitted effect of over 55% in size
YjeE inh: displaces an ADP probe from E. coli YjeE (TsaE); hit rate 0.05% among 71,000; P0AF67; Potency, µM; purified YjeE enzyme, qHTS inhibition assay
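Fluorescence polarization of a BODIPY Texas Red–ADP probe (2 uM) bound to purified YjeE (10 uM) was read after 15 min room-temperature incubation with compounds. Loss of polarization marks inhibitors; ADP serves as titrated control.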
Numbers stand for hits; n = inactive; u = inconclusive; x = not tested or not shown; [ ] = another dose, or the depositor's remark. An excerpt weighted towards active compounds, which were near 3.2% of everything screened. Calls come from the whole dose curve; as a rule, active = well fitted curve in the direction sought with a large enough effect; inconclusive = small, poorly fitted or top-dose-only effect, or another doubt; inactive = no such curve, though single readings can be large; an effect the other way counts as inactive or inconclusive.

SMILES	p53ts 32C kill	Tau fil binding	ERK AVP inh	DNA Pol III inh	p53ts 39C kill	YjeE inh
CCOC(=O)N1CCN(c2nc3ccccc3nc2C(C#N)C(=O)NCCc2ccccc2)CC1 (stereo not given)	n	3.98µM	n	n	n	n
COc1cc(C2Nc3cccc4cccc(c34)N2)cc(OC)c1O	n	4µM	n	n	n	n
CC(=O)OCC1OC(C#CC2=CCCCC2)C=CC1OC(C)=O (stereo not given)	n[9.22 µM]	x	n[11.5 µM]	x	n[9.22 µM]	x
CCCCCc1c(C)nc(NCc2ccccc2)[nH]c1=O	n	32µM	n	n	n	n
Nc1nc(CSc2n[nH]c(-c3ccccc3)n2)nc(Nc2ccccc2)n1	n	n	25µM	n	n	n
Cc1cc(Nc2cccc(C(F)(F)F)c2)nc2ccc(NC(=O)Cc3ccc(Cl)cc3)cc12	n	x	x	x	x	x
COc1cc(-c2nc(-c3ccccn3)no2)cc(OC)c1OC	n	n[11.4 µM]	n	n[11.4 µM]	n	n
CC1(C)CCC[C@@]2(C)[C@@H]1CC[C@]1(C)OC(=O)C[C@@H]21	x	n	x	n	x	n
CC(C)=CCc1c2c(c3occ(-c4ccc(O)c(O)c4)c(=O)c3c1O)C=CC(C)(C)O2	u	3.16µM	u	n[11.4 µM]	u	n
Cc1c(C(=O)Nc2nc3ccccc3[nH]2)cccc1[N+](=O)[O-]	x	x	x	x	n	x
Cc1ccccc1-c1cc(N2CCNCC2)ncn1	n	n	n	n	n	n
CC(=O)Nc1ccc2nc(-c3cc(C)ccc3C)[nH]c2c1	n	x	x	x	n	x
CCc1cccc(NC(=O)c2oc3ccc4c(c3c2C)C(=O)CC(C)(C)O4)c1	u	x	x	x	6.3µM	x
O=C(N/N=C/c1cccs1)c1ccc2c(c1)OCO2	8.9µM	x	x	x	10µM	x
c1ccc(C2=Nn3c(nnc3-c3cc(-c4ccccc4)n[nH]3)SC2)cc1	n	n	25µM	n	n	n
CC(=O)Oc1cc2c(c(C)c1OC(C)=O)CC=C1[C@]3(C)CC[C@]4(C)CC[C@@](C)(C(=O)O)CC4[C@]3(C)CC[C@]12C (stereo not given in full)	n	x	n	x	n	x
COc1ccccc1-c1ccc2ncnc(NCc3cccnc3)c2c1	n	n	n	n	n	n
CCOc1ccc(S(=O)(=O)Nc2cccc(-c3ccc(N4CCC(C)CC4)nn3)c2)cc1	10µM	x	x	x	10µM	x
CNC(=O)COc1ccc(Nc2nnc(-c3ccc(C)c(S(=O)(=O)NC(C)(C)C)c3)c3ccccc23)cc1	u	x	x	x	n	x
CCCCOC(=O)C(C#N)c1nc2ccccc2nc1N1CCOCC1 (stereo not given)	n	3.98µM	n	n	n	n
O=C1c2ccccc2C(=O)c2c(Nc3cc4c5c(ccc6c7ccc8c9c(cc(Nc%10cccc%11c%10C(=O)c%10ccccc%10C%11=O)c(c3c56)c97)-c3ccccc3C8=O)C(=O)c3ccccc3-4)cccc21	n[9.22 µM]	3.16µM	u	n[11.4 µM]	n[9.22 µM]	n
O=C(CS(=O)(=O)Cc1ccccc1)Nc1nc2ccccc2s1	n	n	25µM	n	n	n
Cc1ccc(S(=O)(=O)Nc2ccc(-c3ccc(N4CCCCCC4)nn3)cc2)cc1C	n	x	x	x	n	x
COc1ccccc1-n1cc(C(=O)NCC(=O)N2CCN(c3ccccn3)CC2)c2ccccc2c1=O	u	n	n	n	u	n
CCCCCCNC(=O)C(C#N)c1nc2ccccc2nc1N1CCCC1 (stereo not given)	n	n	n	n	n	n
SMILES	p53ts 32C kill	Tau fil binding	ERK AVP inh	DNA Pol III inh	p53ts 39C kill	YjeE inh
C=CCn1c(=O)n(CC=C)c(=O)n(CC=C)c1=O	n[1.84 µM]	n	n	n	n	n
COc1ccc(CNC(=O)c2ccc(-c3nc(CSc4ccc(C)cc4)c(C)o3)cc2)cc1OC	n	x	x	x	n	x
CN(C)S(=O)(=O)c1ccc2c(c1)c(=O)c(C(=O)NCCCN1CCCCCC1)cn2C	n	n	15.8µM	n	n	n
CCC(=O)/C=C1\Sc2ccc(OC)cc2N1CCO	n	n	n	n	n	n
CCN(CCCNC(=O)c1cc2c(=O)n(C)c3ccccc3c2s1)Cc1ccccc1	n	x	x	x	12.6µM	x
O=C(Nc1ccc(Cl)cc1)c1cc2nc(-c3ccco3)cc(C(F)(F)F)n2n1	n	n	n	n	n	n
O=c1ccc2cc3c([nH]c4ccc(Br)cc43)oc-2c1O	n	13µM	n	n	n	n
Cc1c(-c2ccc(O)cc2)nn(-c2ccc(O)cc2)c1-c1ccc(OCCN2CCCCC2)cc1	u	u	n	n	31.6µM	n
Cc1[nH]c2ccccc2c1SCC(=O)N1CCOCC1	n	n	x	n	13µM	n
O=S1(=O)N=C(Nc2nc3c(s2)CCCC3)c2ccccc21	5µM	n	n	n	4µM	n
COc1ccc(C2=Nn3c(nnc3-c3ccccc3OC)SC2)cc1OC	n	n	5µM	n	n	n
O=C(Nc1cccc2cccc(NC(=O)c3ccco3)c12)c1ccco1	n	13µM	n	n	n	n
Cc1ccc(-c2noc(CN(C3CCCCC3)S(=O)(=O)c3ccc(C)cc3)n2)cc1	n	x	x	x	n	x
COc1ccc(-c2nc3cc(NC(=O)Cc4ccc(Cl)cc4)ccc3o2)cc1OC	10µM	x	x	x	7.94µM	x
Cc1ccc(C(=O)Nc2nnc(SCC(=O)N3CCCc4ccccc43)s2)cc1	x	x	x	x	0.56µM	x
CCc1cccc(NC(=O)c2ccc3c(=O)n4nc(Nc5ccccc5OC)sc4nc3c2)c1	3.16µM	x	x	x	5.01µM	x
CCC(=O)Nc1ccccc1-c1nc2ccccc2n(C(C)C(=O)Nc2ccc(OC)cc2)c1=O (stereo not given)	n	x	x	x	n	x
COc1cc(NC(=O)CC2C(=O)N(c3cccc(C)c3)C(=O)N2Cc2cccs2)cc(OC)c1 (stereo not given)	n	x	x	x	n	x
O=[N+]([O-])c1ccc(OCCN2CCCCCC2)cc1	x	x	x	x	n	x
Nc1nc(-c2ccccc2)cc(N2CCCCC2)n1	n	25.1µM	n	n	n	n
O=c1cc(-c2ccc(O)cc2)oc2cccc(O)c12	n	x	4µM	x	n	x
Cc1cc2nn(-c3ccc(F)cc3)nc2cc1NC(=O)c1cc(Cl)ccc1Cl	n	x	x	x	n	x
